This is an account of results in ChEMBL document CHEMBL3988442, “University of Dundee, Small-Polar-MMV Screening Library” (2021).

Each structure is given as a SMILES string. About 13,000 (27%) of roughly 48,000 compounds showed an effect of 50% or more. The list shows a part of the results.

The test system of the test is Wolbachia pipientis. Briefly: Anti-Wolbachia Cell-Based Screen. The test is classed as functional. On the set-up: scale not given: in the data most compounds retested in dose-response had high values. To be noted: 5 µM.
`Cc1nnsc1C(=O)N1CCC2(CC1)c1nc[nH]c1CCN2CC(C)C`: the “Percent Effect” value is reported as -5.32%.
`CCn1[nH]c(C)c2c(C(F)(F)F)cc(=O)nc1-2`: the “Percent Effect” value was determined as -15.52%.
The same measure for `CCc1c(C(=O)N2CCN(c3cnccn3)CC2)cnn1C(C)(C)C`: 78.79%.
For `COc1ccccc1CN(Cc1nc(Cc2ccccc2)no1)C1CC1`, the “Percent Effect” value was 122.2%.
For `COc1ccccc1CN1CCCC(n2cccn2)C1` (stereo unspecified), the “Percent Effect” value turned out to be -0.1221%.
With `Cc1[nH]ncc1C(=O)N1CCCC(c2cc(C(F)(F)F)[nH]n2)C1` (stereo unspecified), the “Percent Effect” value came out at -5.603%.
In the case of `Cc1ccsc1CN1CC[C@H]2O[C@H](C(=O)N3CCCO3)CC[C@H]21`, the “Percent Effect” value is -0.787%.
`NC(=O)CCCNC(=O)CCc1cc(Br)cs1`: the “Percent Effect” value worked out at 8.374%.
As to `Cc1ccc(C(C)NC(=O)Cc2c(C)nc3cc(=O)[nH]n3c2C)s1` (stereo unspecified), the “Percent Effect” value was 3.622%.
As for `Cc1cc(CN2CCC(CNC(=O)c3ccc(C#N)cc3)C2)[nH]n1` (stereo unspecified), the “Percent Effect” value was -6.827%.
For the molecule `c1cc2c(cc1C1CCCN1Cc1nnnn1C1CC1)OCCO2` (stereo unspecified), the “Percent Effect” value is recorded as -7.859%.
As for `Cc1cc(C)n(CC(C)CNC(=O)N(C)Cc2ccco2)n1` (stereo unspecified), the “Percent Effect” value is reported as 23.18%.
Regarding `CC(C)(C)C(=O)NCC(=O)NC1CC(c2cccc(Cl)c2)C1` (stereo unspecified), the “Percent Effect” value is -7.236%.
To `CCN(CC)Cc1cnc2n1CCN(Cc1c(C)noc1C)CC2.O=C(O)C(F)(F)F.O=C(O)C(F)(F)F` belongs -10.46%; to `CC(C)OCCS(=O)(=O)N1CCN(Cc2cccn2C)CC1`, -8.582%; to `CC(=O)N1CCC(c2cccc(-c3cccc(C(=O)O)c3)n2)CC1`, 150.5%.
`CC(C)(C)C(=O)N1CCC2(CC1)CC(Oc1ccccc1)CO2` (stereo unspecified): the “Percent Effect” value is reported as -1.342%.
For `CCOC(C(=O)N1CCn2c(nnc2C(C)C)C1)c1ccccc1` (stereo unspecified), the “Percent Effect” value is reported as -0.6295%.
For `COc1ccc(CC(=O)N2CCN(C)c3ncccc3C2)cc1.O=C(O)C(F)(F)F`, the “Percent Effect” value is on record as 1.148%.
As to `Cn1nccc1NCc1cc2cc(F)ccc2o1`, the “Percent Effect” value stood at 98.61%.
For `CNC(=O)N1CCC2(CC1)c1ncc(C)n1CCN2C.O=C(O)C(F)(F)F.O=C(O)C(F)(F)F`, the “Percent Effect” value is 93.19%.
`C[C@H](NS(C)(=O)=O)C(=O)NCc1cc(-c2ccco2)n[nH]1`: the “Percent Effect” value turned out to be 75.56%.
With `O=C(N1CCCO1)[C@@]12CCO[C@@H]1CCN(Cc1ccc(F)cc1)C2.O=C(O)C(F)(F)F`, the “Percent Effect” value is on record as 99.96%.
With `Cn1cc(C(=O)CC2CCCN2C(=O)c2ccc(Cl)cn2)cn1` (stereo unspecified), the “Percent Effect” value amounted to -8.745%.
To `CCc1nc(N)nc(NCCC(=O)N2CCCC2)c1C` belongs 9.291%; to `CC(C)c1nc(COc2cccc3c2NC(=O)CO3)cs1`, -10.7%; to `Cc1nccn1C1CCCN(C(=O)c2cccc(OCC(N)=O)c2)C1` (stereo unspecified), 92.13%.
The same measure for `O=C(C1CCCO1)N1CCC(n2cc(-c3ccsc3)nn2)CC1` (stereo unspecified): 2.629%.
For the molecule `COc1cccc(OCCN2CC[C@@](O)(C3CCOCC3)[C@H](C)C2)c1`, the “Percent Effect” value is listed as 98.26%.
With `Cc1ccccc1C1CCCN(C(=O)c2c[nH]c(=O)c(Cl)c2)C1` (stereo unspecified), the “Percent Effect” value is 0.979%.
For the molecule `Cc1ncccc1NC(=O)C1=NOC2(CCN(Cc3nccs3)C2)C1` (stereo unspecified), the “Percent Effect” value was 10.83%.
For the molecule `COc1cccc(-c2cnnc(N(C)CCC3CCCCO3)n2)c1` (stereo unspecified), the “Percent Effect” value is on record as -7.888%.
As for `CC(N1CCN(C(=O)NCc2cccc(C#N)c2)CC1)C(F)(F)F` (stereo unspecified), the “Percent Effect” value is listed as -0.6976%.
`O=C(CCc1ccc(-n2cnnn2)cc1)Nc1nncs1`: the “Percent Effect” value came to 117.3%.
As to `COCc1nc(CNc2cccc(-c3ncon3)c2)cs1`, the “Percent Effect” value is -4.875%.
Turning to `C[C@H]1C(=O)NC[C@H]2CN(Cc3cccc(F)c3)C[C@H]21.O=C(O)C(F)(F)F`, the “Percent Effect” value came to 100.1%.
For the molecule `Cc1cn[nH]c1C1COCCN1C(=O)c1cc(F)ccc1F` (stereo unspecified), the “Percent Effect” value was 95.39%.
To `NC(=O)N1CCC2(CC1)CN(c1ncccn1)CCO2` belongs -107.3%; to `COc1ccccc1CC1CCCN(C(=O)c2n[nH]c3c2CCC3)C1` (stereo unspecified), -10.41%.
Turning to `O=C1NCCCCC1SCc1coc(-c2ccc(F)cc2)n1` (stereo unspecified), the “Percent Effect” value is given as -0.7587%.
`Cc1ccc(N2CC[C@@H]3[C@@H]2CCN3C(=O)Cc2ccccc2)nn1.O=C(O)C(F)(F)F`: the “Percent Effect” value is 108%.
The same measure for `Cc1cc(Nc2cnccn2)nc(C2CCCN(CCO)C2)n1` (stereo unspecified): 125%; for `O=C1NCCCCC1NS(=O)(=O)N1CCCCCC1` (stereo unspecified): 41.49%; for `O=C(NCc1ccco1)[C@H]1C[C@H]2OCC[C@H]2N(C(=O)c2ccnnc2)C1`: 110.4%.
Turning to `CCc1cnc(N2C[C@H]3C[C@H](C(=O)N(C)C)[C@@H](C2)O3)nc1`, the “Percent Effect” value is listed as -23.08%.
`CCOCCCn1c(NC(=O)c2ccc(C)nc2)nc2ccccc21`: the “Percent Effect” value is reported as 6.919%.
For the molecule `CC(=O)NC1CCCN(C(=O)NCCOc2ccc3c(c2)OCO3)C1` (stereo unspecified), the “Percent Effect” value was found to be 106.3%.
Take `COCCN1CCCC(c2ncc(C(=O)N3CCOCC3)c(C)n2)C1` (stereo unspecified): the “Percent Effect” value was determined as 169%.
Turning to `O=C(O)c1ccc(F)c(S(=O)(=O)Nc2ccc(-n3cccn3)c(Cl)c2)c1`, the “Percent Effect” value is listed as -11.53%.
In the case of `Cc1nnc(N2C[C@H](C(=O)NCc3ccco3)[C@@H]3CCO[C@@H]3C2)s1`, the “Percent Effect” value is recorded as 0.8381%.
Turning to `Cc1cc(C(=O)NCC2(N(C)C)CCCC2)c(C)n1-c1cccnc1`, the “Percent Effect” value is 3.224%.
